Drawing on ChEMBL document CHEMBL4513146, “CO-ADD screening of Karazin Kharkiv National University (Ukraine) compounds”, this text covers Inhibition for 21 compounds.

The Inhibition is the drop in the measured response relative to a control, in per cent.

Assay [1] relates to Klebsiella pneumoniae. Particulars: Concentration 32 ug.mL-1;; ASSAY_TEST Inhibition of Bacterial Growth; detection method Absorption (OD600); MEDIA CAMHB; plate type 384well; NBS; CORNING #3640; time 18 hr.
The test system of assay [2] is Candida albicans. Particulars: Concentration 32 ug.mL-1; ASSAY_TEST Inhibition of Fungal Growth; detection method Absorption (OD530).
Assay [3] relates to Cryptococcus neoformans. Particulars: Concentration 32 ug.mL-1; ASSAY_TEST Inhibition of Fungal Growth; detection method Resazurin; Absorption (OD600-OD570); plate type 384well; NBS; CORNING #3640. For orientation: Alamar Blue is a resazurin reagent that responds to reducing activity.

Molecules are shown by their SMILES. Entries with a potency or affinity are not part of this list.

On to `CCc1nnc2c(S(=O)(=O)N(Cc3ccccc3C)c3ccc(C(C)C)cc3)cccn12`, for which the Inhibition was 3.73% in assay [1], 21.84% in assay [2] and -8.38% in assay [3].
As for `CSc1ccc(CNC(=O)Cn2nc3c(N4CCN(c5ccccc5)CC4)nccn3c2=O)cc1`, the Inhibition in assay [1] is listed as 15.47%; in assay [2], 1.95%; in assay [3] it was -6.85%.
Consider `CCc1ccc(N(Cc2ccccc2)S(=O)(=O)c2cccn3c(CC)nnc23)cc1`, for which the Inhibition in assay [1] is recorded as 8.89%; in assay [2], 13.04%; in assay [3], -8.52%.
For `CC(C)CCn1c(=O)c2sccc2n2c(=O)n(CC(=O)N(C)c3ccccc3)nc12`, in that order: 0.74%, -2.64% and -16.67%.
`COc1ccccc1-n1ccn2c(SCc3ccccc3Cl)nnc2c1=O`: the Inhibition in assay [1] is given as 10.5%; in assay [2] it was 2.3%; in assay [3], -11.71%.
For `CC(C)CCn1c(=O)c2sccc2n2c(=O)n(CC(=O)N3CCC(Cc4ccccc4)CC3)nc12`, the results for the Inhibition in assay [1], in assay [2] and in assay [3] were -9.97%, 0.93% and -41.06%, respectively.
With `O=C(CSc1nnc2c(=O)n(-c3ccc(F)c(F)c3)ccn12)c1ccccc1Cl`, the Inhibition in assay [1] is reported as 10.86%; in assay [2], 3.43%; in assay [3] it was -7.06%.
For `CCc1ccc(NC(=O)Cn2nc3cc(C)nc(Nc4ccc(C)c(F)c4)n3c2=O)cc1`, in that order: 10.82%, 3.74% and -2.27%.
As for `Cc1ccc(NC(=O)Cn2nc3c4cc(-c5ccc(C)c(C)c5)nn4ccn3c2=O)cc1C`, the Inhibition is recorded as 4.54% in assay [1], 4.1% in assay [2] and -9.03% in assay [3].
Regarding `COc1ccc(NC(=O)Cn2nc3c4cc(-c5ccc(C)cc5)nn4ccn3c2=O)cc1`, the Inhibition in assay [1] is given as -1.42%; in assay [2], -0.28%; in assay [3], -12.53%.
As to `Cc1cc(C)cc(NC(=O)Cn2nc3c4cc(-c5ccc(Cl)cc5)nn4ccn3c2=O)c1`, the Inhibition in assay [1] is on record as 7.37%; in assay [2] it was 6.87%; in assay [3], -7.11%.
Regarding `Cc1ccc(Oc2nc3ccccc3n3c(=O)n(CC(=O)Nc4ccccc4C(F)(F)F)nc23)cc1`, the Inhibition in assay [1] is given as 13.52%; in assay [2], 1.1%; in assay [3], -22.18%.
Regarding `Cc1ccc(Oc2nccn3c(=O)n(CC(=O)NCc4ccccc4Cl)nc23)cc1`, the Inhibition in assay [1] is 6.19%; in assay [2] it was 1.69%; in assay [3] it was -7.33%.
As for `Cc1cccc(NC(=O)Cn2nc3c4cc(-c5ccc(Cl)cc5)nn4ccn3c2=O)c1`, the Inhibition in assay [1] is 1.22%; in assay [2], 16.29%; in assay [3], -21.44%.
Take `COc1ccc(CNC(=O)CCc2nnc3c4cc(-c5ccc(Cl)cc5)nn4ccn23)cc1OC`: the values for the Inhibition in assay [1], in assay [2] and in assay [3] were 10.48%, 1.41% and -19.71%, respectively.
Consider `O=C(NCc1ccccc1)c1ccc2nn(CC(=O)N3CCN(c4ccccc4)CC3)c(=O)n2c1`, for which the Inhibition is reported as 13.57% in assay [1], 3.02% in assay [2] and -23.82% in assay [3].
`Cc1ccccc1Oc1nccn2c(=O)n(CC(=O)Nc3cc(F)ccc3F)nc12`: the Inhibition is 13.37% in assay [1], -0.39% in assay [2] and -8.18% in assay [3].
Consider `O=C(Cn1nc2ccc(-c3ccccc3)nn2c1=O)N1CCN(c2ccc(F)cc2)CC1`, for which the Inhibition in assay [1] is 3.94%; in assay [2] it was -0.37%; in assay [3] it was -5.73%.
In the case of `O=C(CSc1nnc2c(=O)n(-c3ccccc3)ccn12)Nc1ccccc1F`, the Inhibition was 7.24% in assay [1], -0.73% in assay [2] and -14.95% in assay [3].
As to `Cc1ccc(NC(=O)CSc2nnc3c(=O)n(-c4ccccc4)ccn23)c(C)c1`, the Inhibition in assay [1] is given as -2.79%; in assay [2], 2.18%; in assay [3], -11.34%.
For `CCc1ccccc1Sc1nccn2c(=O)n(CC(=O)N3CCN(c4ccccc4)CC3)nc12`, in that order: -1.73%, 3.92% and -19.52%.
